Source: PubChem BioAssay
Rows were chosen to be rich in hits. Some 3.7% of all compounds tested hit in one or more screens of this group.
FEN1 inhibitor: blocks human flap endonuclease 1; P39748; Recombinant FEN1 flap cleavage, fluorescence, 15 min; Potency, µM (top dose mostly 114 µM), for the others: at the top dose activity change, negative = inhibition, hits mostly inhibitors; hit rate 0.35% among 390,000; further: potency means the concentration at half of the fitted maximal effect; on the % scale 0 is the no-effect control and ±100 the full control effect; nearly all actives have a fitted effect of over 65% in size
Target sequence (P39748 whole entry, looked up): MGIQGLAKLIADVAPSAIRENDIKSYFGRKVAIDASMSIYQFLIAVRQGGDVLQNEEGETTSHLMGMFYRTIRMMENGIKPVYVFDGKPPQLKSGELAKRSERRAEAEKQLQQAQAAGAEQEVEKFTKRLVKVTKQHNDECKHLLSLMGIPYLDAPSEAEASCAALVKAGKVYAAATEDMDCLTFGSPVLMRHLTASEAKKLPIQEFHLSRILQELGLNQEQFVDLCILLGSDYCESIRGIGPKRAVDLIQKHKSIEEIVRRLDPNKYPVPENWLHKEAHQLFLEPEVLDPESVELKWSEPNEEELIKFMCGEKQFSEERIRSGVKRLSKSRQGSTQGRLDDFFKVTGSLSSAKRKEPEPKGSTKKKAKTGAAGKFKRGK
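Compounds are tested as a concentration series against 10 nM FEN1; after a 15 min room-temperature preincubation, 50 nM substrate starts cleavage, with plate reads at 0 and 15 min. Normalized responses are fitted by a Hill equation.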
WRN inhibitor: blocks human WRN helicase; Q14191; WRN helicase unwinding, fluorescent forked duplex, kinetic; Potency, µM (top dose mostly 114 µM), without a hit: at the highest dose activity change, negative = inhibition, hits mostly inhibitors; hit rate 0.46% among 360,000; further: potency means the concentration at half of the fitted maximal effect; on the % scale 0 is the no-effect control and ±100 the full control effect; nearly all actives have a fitted effect of over 55% in size
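WRN at 20 nM final was preincubated with compound for 15 min at room temperature; reaction started with 100 nM forked duplex oligonucleotide carrying fluorophore and quencher plus 2 mM ATP (final). Unwinding followed kinetically by red fluorescence (ex 525/em 598 nm).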
PLK1 PBD inh: PLK1 (human) polo-box domain binding inhibition; P53350; hit rate 2.8% among 360,000; Plk1 PBD binding of FITC phosphopeptide, fluorescence polarization; Potency, µM, without a hit: max response, negative = inhibition, usual class: inhibitors; further: potency means the concentration at half of the fitted maximal effect; series mostly up to about 57 µM; on the % scale 0 is the no-effect control and ±100 the full control effect; nearly all actives have a fitted effect of over 65% in size
PI5P4Ka inh: blocks human PI5P4K alpha kinase activity | PI5P4Kalpha enzyme, ADP-Glo luminescence, 60 min; active compounds read low | hit rate 1.2% among 330,000 | AID 652105 | P48426 | max response, %; active means max response of -50% or lower; inconclusive means between -30% and -50%; inactive means -30% or higher; further: value at the top dose of about 77 µM; on the % scale 0 is the no-effect control and ±100 the full control effect
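PI5P4Kalpha ADP-Glo assay; 5 microM ATP final; 60 min RT reaction; HEPES pH 7.4/EGTA/CHAPS, 5% DMSO; controls lacking substrate or enzyme; luminescent end-point.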
VDR inhibitor: inhibitors of human vitamin D receptor; Potency, µM, for inactives: max response, negative = inhibition, usual class: inhibitors; VDR-SRC2-3 peptide fluorescence polarization, 2 h; hit rate 0.93% among 400,000; P11473; further: potency means the concentration at half of the fitted maximal effect; on the % scale 0 is the no-effect control and ±100 the full control effect
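Signal is fluorescence polarization, reporting how far test compounds block the interaction of VDR with the SRC2-3 coregulator peptide after a 2 h room-temperature incubation.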
TCR activator: T cell receptor activation. primary human leukocytes, anti-CD3, IL-2 HTRF, 48 h. Potency, µM (highest dose often 9.22 µM), for inactives: top-dose activation of IL-2 secretion, most hits filed as activators. 330,000 tested, under 10 active. AID 504894; further: % of control where 0% means no effect
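IL-2 release read by HTRF sandwich (Eu cryptate donor, d2 acceptor, 665 nm emission) after 48 hr exposure of primary human leukocytes to compound together with anti-CD3 beads in the absence of co-stimulatory signals.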
The depositor's hits bear a star; ? = inconclusive; nt = not tested or not shown; [ ] = remark or other dose. Unless noted, the call rests on the fitted dose curve; in most records, active means well fitted curve in the direction sought with a large enough effect; inconclusive means small, poorly fitted or top-dose-only effect, or another doubt; inactive means no such curve, though single readings can be large; an effect the other way counts as inactive or inconclusive.

SMILES | FEN1 inhibitor | WRN inhibitor | PLK1 PBD inh | PI5P4Ka inh | VDR inhibitor | TCR activator
CCc1ccc(Oc2nc3c(C)cccn3c(=O)c2/C=C(\C#N)c2nc3ccccc3[nH]2)cc1 | -4.7% | nt | nt | nt | -1.8% | nt
CC(=O)N1CC=C2C(C#N)=C(N)C(C#N)(C#N)[C@H](c3ccoc3)[C@H]2C1 | -3.4% | -16.0% | -12.5% | nt | -24.3% | -4.3%
NS(=O)(=O)c1ccc(NC(=O)CSC2CCCCC2)cc1 | -3.4% | 8.6% | 29.9µM* | -14.2 | ? | -8.2%
COc1cc(NC(=O)c2cc(-c3ccccc3)on2)cc(OC)c1OC | -8.2% | -2.1% | -2.3% | 2.6 | -19.4% | 10.0%
Cc1cc[n+](CCC2CCCCC2)c2ccccc12 | 2.6% | nt | nt | nt | nt | nt
COC(=O)c1ccc2nc(-c3ccc(F)cc3)c(Cc3ccc(OC)cc3C)n2c1 | nt | -13.0% | -2.0% | 5.9 | nt | nt
COc1ccc2nc(NNC(=O)c3cc(=O)c4ccccc4o3)sc2c1 | 1.2% | -9.1%[57.1 µM] | -11.8% | -75.5* | 31.6µM* | 0.9%
C#C[C@@]1(O)CC[C@@H]2[C@H]3CCC4=C/C(=N\O)CC[C@H]4[C@@H]3CC[C@]21CC | nt | nt | nt | nt | -26.6% | nt
CN(C)c1ccc(S(=O)(=O)NCC(=O)NCc2ccccc2)cc1[N+](=O)[O-] | -13.7% | 7.4% | 11.9µM* | -3.4 | ? | 0.7%
C=CCn1c(SCC(=O)c2ccc(O)c(O)c2)nnc1-c1cccnc1 | ? | 39.8µM* | -16.1% | -50.9* | -0.4% | 6.5%
O=C(O)COc1ccccc1/C=N/NC(=O)c1ccncc1 | nt | nt | nt | nt | 8.2% | nt
CCC(=O)N1CCc2cc(Br)cc(S(=O)(=O)CCC(=O)NCCc3ccc(Cl)cc3)c21 | -6.5% | nt | nt | nt | 8.4% | nt
CCC(=O)Oc1c(Sc2ccc(Cl)cc2)c(C)nn1-c1ccccc1 | -21.8% | nt | nt | nt | 79.4µM* | nt
Cc1cccc(N/C=C(\[N+](=O)[O-])S(=O)(=O)c2ccccc2)c1 | 4.3% | -2.1% | 26.7µM* | 0.9 | -26.0% | -4.5%
C[n+]1ccc(/C=C/c2ccccc2O)c2ccccc21 | ? | -8.0% | -19.5% | 0.7 | -14.3% | 1.9%
CC(C)Oc1ccc(C(=O)NCc2ccco2)cc1 | -1.1% | 2.5% | 26.7µM* | -19.4 | -4.6% | -3.2%
O=C(CCl)c1cc2c3c(c1)CC(=O)N3CCC2 | -3.4% | -11.4% | 1.19µM* | -3.0 | ? | 0.6%
CCc1cc2c(cc3c(=O)n(CC(=O)NC4CCC(C)CC4)ncn32)s1 (configuration not stated) | -3.8% | nt | nt | nt | 8.7% | nt
Fc1ccccc1/C=N/n1c(COc2ccccc2)n[nH]c1=S | -5.9% | -14.4% | 23.8µM* | 5.0 | -5.6% | 5.9%
O=C(/C=C/c1ccccc1O)c1ccc(Cl)cc1 | -2.3% | -35.1% | -26.1% | 2.7 | 35.5µM* | -1.2%
Cc1ccc(-c2ccccc2NC(=O)CCl)o1 | -5.7% | 3.9% | -9.4% | 6.3 | -7.1% | 3.4%
COc1ccc(C(=O)Oc2ccc(/C=N/NC(=O)c3ccccc3OC)cc2[N+](=O)[O-])cc1 | 5.5% | 7.4% | -14.8% | -1.1 | -5.7% | 1.3%[46.1 µM]
COc1cccc(/C=C2\CCC(C3CCCC3)C2=O)c1 (configuration not stated) | -9.0% | -18.4% | -13.5% | 5.6 | -0.7% | 5.7%
O=C1SC(SC(=Nc2ccccc2)Nc2ccccc2)C(=O)N1c1ccccc1 (configuration not stated) | -6.4% | -14.7% | 6.7µM* | 1.5 | 89.1µM* | 9.0%
Cc1cc(/C=C2\SC(=S)NC2=O)c(C)n1C | ? | ? | -8.7% | nt | -5.1% | nt
SMILES | FEN1 inhibitor | WRN inhibitor | PLK1 PBD inh | PI5P4Ka inh | VDR inhibitor | TCR activator
CCCCC1(C)OC(=O)C(=Cc2ccc(SC)cc2)C(=O)O1 (configuration not stated) | 0.7% | -9.5%[57.1 µM] | 2.38µM* | 9.5 | 10.0% | 4.0%
CCc1nn2c(=O)cc(COc3ccc(NC(=O)c4ccco4)cc3)nc2s1 | 14.7% | -10.6% | 26.7µM* | 1.4 | -8.7% | 1.5%
O=C1N=C(N2CCCC2C(=O)O)S/C1=C\c1ccco1 (configuration not stated) | -14.8% | -20.8%[57.1 µM] | 3.36µM* | ? | ? | 0.5%
CCn1c(COc2cccc(C)c2)nnc1SCC(=O)NC1CCCC1 | -9.0% | 9.3% | 29.9µM* | 1.3 | ? | 2.1%
COc1ccc(Br)cc1CNc1ccc(O)cc1 | -11.9% | -12.4%[57.1 µM] | 29.9µM* | -29.2 | 25.1µM* | -0.2%
CCc1ccc([C@@H]2CC=C(C(=O)O)[C@H](c3ccc(Br)cc3)N2S(=O)(=O)c2ccc(C)cc2)cc1 | ? | -2.8% | 26.7µM* | 10.2 | ? | 0.2%
